We go through 14 molecules from PubChem BioAssay (Tox21).

The nature of assay [1]: A CellTox Green Cytotoxicity Assay to monitor cytotoxicity in HEK293 cells - 40 hour (AID 1224871). Further: nearly all actives have a fitted effect of over 45% in size. Further: potency means the concentration at half of the fitted maximal effect. In a few lines: (§1)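 Cytotoxicity was tracked continuously in HEK293 cells by a DNA-binding dye excluded from viable cells. Compounds were transferred in DMSO 5 h after seeding; fluorescence was recorded at intervals up to 40 h.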
Assay [2] is described as follows: qHTS RealTime-Glo MT Cell Viability Assay in HEK293 cells - 16 hour (AID 1224872). Further: top concentration of the series differs between compounds; nearly all actives have a fitted effect of over 50% in size. Put shortly: (§2)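 Assay medium contained NanoLuc luciferase plus cell-permeant prosubstrate, added with HEK293 cells at 600 cells/well. After 5 h at 37 C/5% CO2 compounds were added; plates stayed at 37 C for 40 h with serial luminescence reads.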
Assay [3] in a line: qHTS RealTime-Glo MT Cell Viability Assay in HepG2 cells - 8 hour (AID 1224873). Further: nearly all actives have a fitted effect of over 55% in size. Put shortly: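 Real-time viability: cells seeded at 600 per well together with NanoLuc and cell-permeant prosubstrate, compounds added after 5 h incubation. Luminescence tracked at 0, 8, 16, 24, 32 and 40 h of exposure.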
Assay [4] can be described thus: qHTS RealTime-Glo MT Cell Viability Assay in HEK293 cells - 40 hour (AID 1224874). Further: nearly all actives have a fitted effect of over 50% in size. To be noted: RealTime-Glo luminescence; max response: hits give low values. Put shortly:
(§3)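 Nonlytic bioluminescent viability monitoring. HEK293 at 600 cells/well with reagent; 5 h settle; compound transfer by pintool; plates held at 37 C and read at set time points.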

Assay [5] can be described thus: A CellTox Green Cytotoxicity Assay to monitor cytotoxicity in HepG2 cells - 16 hour (AID 1224876). Further: nearly all actives have a fitted effect of over 45% in size. Further: potency means the concentration at half of the fitted maximal effect. Put shortly:
(§4)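 Real-time, homogeneous cytotoxicity readout: dead-cell DNA staining by CellTox Green in HepG2 monolayers, fluorescence measured at timed intervals up to 40 h of continuous compound exposure.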

Assay [6] can be described thus: qHTS RealTime-Glo MT Cell Viability Assay in HepG2 cells - 32 hour (AID 1224877). Further: nearly all actives have a fitted effect of over 55% in size. In a few lines: (§5)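 qHTS, HepG2, 600 cells/well, RealTime-Glo (NanoLuc + prosubstrate) added with cells; 5 h preincubation; DMSO compound addition; 37 C; luminescence at 0/8/16/24/32/40 h.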
Assay [7] is described as follows: A CellTox Green Cytotoxicity Assay to monitor cytotoxicity in HepG2 cells - 24 hour (AID 1224878). Further: nearly all actives have a fitted effect of over 45% in size. Further: potency means the concentration at half of the fitted maximal effect. Put shortly: as §4
Assay [8] can be described thus: qHTS RealTime-Glo MT Cell Viability Assay in HEK293 cells - 0 hour (AID 1224880). Further: top concentration of the series differs between compounds; nearly all actives have a fitted effect of over 45% in size. Put shortly: as §3
Assay [9] in a line: A CellTox Green Cytotoxicity Assay to monitor cytotoxicity in HEK293 cells - 32 hour (AID 1224881). Further: nearly all actives have a fitted effect of over 40% in size. Further: potency means the concentration at half of the fitted maximal effect. Put shortly:
as §1

A short description of assay [10]: A CellTox Green Cytotoxicity Assay to monitor cytotoxicity in HepG2 cells - 0 hour (AID 1224882). Further: nearly all actives have a fitted effect of over 35% in size. Further: potency means the concentration at half of the fitted maximal effect. Put shortly: as §4
Assay [11] is described as follows: A CellTox Green Cytotoxicity Assay to monitor cytotoxicity in HepG2 cells - 32 hour (AID 1224883). Further: nearly all actives have a fitted effect of over 50% in size. Further: potency means the concentration at half of the fitted maximal effect. In a few lines: as §4
Assay [12] is described as follows: A CellTox Green Cytotoxicity Assay to monitor cytotoxicity in HEK293 cells - 8 hour (AID 1224884). Further: nearly all actives have a fitted effect of over 35% in size. Further: potency means the concentration at half of the fitted maximal effect. In a few lines: as §1
The nature of assay [13]: qHTS RealTime-Glo MT Cell Viability Assay in HepG2 cells - 16 hour (AID 1224885). Further: nearly all actives have a fitted effect of over 50% in size. In a few lines: as §5
A short description of assay [14]: qHTS RealTime-Glo MT Cell Viability Assay in HEK293 cells - 24 hour (AID 1224886). In a few lines:
as §2

A short description of assay [15]: qHTS RealTime-Glo MT Cell Viability Assay in HEK293 cells - 8 hour (AID 1224887). Put shortly: as §3
The nature of assay [16]: qHTS RealTime-Glo MT Cell Viability Assay in HepG2 cells - 0 hour (AID 1224889). Further: nearly all actives have a fitted effect of over 50% in size. Put shortly: as §5
The nature of assay [17]: A CellTox Green Cytotoxicity Assay to monitor cytotoxicity in HepG2 cells - 8 hour (AID 1224890). Further: nearly all actives have a fitted effect of over 45% in size. Further: potency means the concentration at half of the fitted maximal effect. In a few lines: as §4
Assay [18] in a line: A CellTox Green Cytotoxicity Assay to monitor cytotoxicity in HEK293 cells - 24 hour (AID 1224875). Further: nearly all actives have a fitted effect of over 45% in size. Further: potency means the concentration at half of the fitted maximal effect. On activity change: series mostly up to about 77 µM. Put shortly:
as §1

Assay [19] is described as follows: A CellTox Green Cytotoxicity Assay to monitor cytotoxicity in HepG2 cells - 40 hour (AID 1224879). Further: nearly all actives have a fitted effect of over 40% in size. Put shortly:
as §4

Assay [20] can be described thus: A CellTox Green Cytotoxicity Assay to monitor cytotoxicity in HEK293 cells - 16 hour (AID 1224888). Further: nearly all actives have a fitted effect of over 35% in size. Further: potency means the concentration at half of the fitted maximal effect. Put shortly:
as §1

Molecules are shown by their SMILES. Unmarked numbers belong to inactive results. Records with an inconclusive call do not appear. The source made the active and inactive calls. The call rests on the fitted dose curve; in most records, active means well fitted curve in the direction sought with a large enough effect in the repeat runs; inconclusive means weak or mixed curves; inactive means no such curve, though single readings can be large; an effect the other way counts as inactive or inconclusive.
On the % scale 0 is the no-effect control and ±100 the full control effect.

In the case of `NC(Cc1ccc(F)cc1)C(=O)O` (centres undefined), the cytotoxicity increase in [1] was 10% [at 6.97 µM]; in assay [5] it was 8.03% [at 6.97 µM]; in [9] it was 12.7% [at 6.97 µM]; in assay [11], 8.52% [at 6.97 µM]; in assay [12], 17.5% [at 6.97 µM]; in assay [17], 1.46% [at 6.97 µM]. In addition, the activity change, negative = cytotoxicity in [2] is 1.36% [at 6.97 µM]; in assay [8] it was -1.64% [at 6.97 µM]; in assay [14], -0.156% [at 6.97 µM]; in assay [15], 1.39% [at 6.97 µM]; in assay [16], 18.9% [at 6.97 µM]. The viability change, negative = cytotoxic in [3] is 1.3% [at 6.97 µM]. The max response in assay [4] is 2.65%. Besides, the activity change, negative = cytotoxic is -6.06% [at 6.97 µM] in [6] and 2.23% [at 6.97 µM] in [13]. Moreover, the figures for the cytotoxicity in assay [7] and in assay [10] were 7.85% [at 6.97 µM] and -0.531% [at 6.97 µM], respectively.
In the case of `CC(C)(C)c1cccc(O)c1`, the Potency entry in assay [1], in assay [2], in [18], in assay [5], in [6] and in assay [9] was “inactive” each time. The Potency result in [10], in [12], in [14], in [15], in [16] and in assay [17] was “inactive” in each case. For the same molecule, the molecule was classed as inactive in [3], in [8] and in [13]. Moreover, in assay [4], the max response was -6.86%.
For `NNS(=O)(=O)c1ccc(Oc2ccc(S(=O)(=O)NN)cc2)cc1`, the Potency entry in [1], in assay [2], in [5], in assay [6], in [7] and in assay [19] was “inactive” in each case. Moreover, the Potency entry in assay [9], in assay [10], in [11], in assay [12], in [14] and in assay [15] was “inactive” in each case. Moreover, the Potency result in assay [20] and in [17] was “inactive” throughout. The molecule was classed as inactive in assay [3], in assay [8] and in assay [13]. In addition, in [4], the max response is 0.181%.
On to `CC1=C(O)C(=O)OC1C` (centres undefined), for which the Potency entry in assay [1], in assay [2], in [18], in assay [5], in [7] and in assay [19] was “inactive” each time. Besides, the Potency result in assay [9], in assay [12], in [14], in assay [15], in assay [20] and in assay [16] was “inactive” throughout. Further, the Potency entry in [17] is “inactive”. Further, the result in assay [3], in [8] and in assay [13] was inactive. In addition, the max response in assay [4] is 1.31%.
Regarding `CCOC(=O)c1ccccc1O`, the Potency entry in assay [1], in assay [2], in [5], in [6], in assay [7] and in assay [19] was “inactive” in each case. The Potency result in assay [9], in assay [11], in [12], in assay [14], in [15] and in assay [20] was “inactive” throughout. For the same molecule, the Potency entry in assay [16] and in assay [17] was “inactive” in each case. Also, the outcome in [3], in assay [8] and in assay [13] was inactive. The max response in assay [4] is 4.34%.
`Cc1ccc(C=O)s1`: the Potency is 43.6 µM (active) in assay [1]; 43.6 µM (active) in assay [18]; 27.5 µM (active) in [5]; 38.9 µM (active) in assay [7]; 43.6 µM (active) in assay [9]; 43.6 µM (active) in [10]. Moreover, the Potency is 38.9 µM (active) in assay [11], 43.6 µM (active) in [12], 38.9 µM (active) in assay [20] and 38.9 µM (active) in assay [17]. Moreover, the Potency entry in assay [2], in assay [6], in assay [14] and in [15] was “inactive” throughout. For the same molecule, the molecule was classed as inactive in assay [3] and in assay [13]. In [4], the max response is 5.96%.
In the case of `CC(C)=CCCC(C)CCOC=O` (centres undefined), the Potency entry in [1], in assay [2], in [18], in [5], in assay [7] and in assay [19] was “inactive” throughout. Further, the Potency result in assay [9], in assay [10], in assay [12], in assay [14], in assay [15] and in [20] was “inactive” in each case. Besides, the Potency entry in assay [16] and in assay [17] was “inactive” throughout. Further, the result in assay [3], in assay [8] and in [13] was inactive. Also, the max response in [4] was 13.4%.
As for `O=C1C=CC(=O)O1`, the Potency entry in [1], in assay [2], in assay [18], in assay [5], in assay [7] and in assay [19] was “inactive” in each case. For the same molecule, the Potency result in [9], in [11], in assay [12], in [14], in assay [15] and in assay [20] was “inactive” in each case. For the same molecule, the Potency entry in assay [16] and in assay [17] was “inactive” in each case. For the same molecule, the outcome in [3], in [8] and in assay [13] was inactive. Moreover, in assay [4], the max response is 12.6%.
Consider `C/C(=N\O)[C@@H](C)NCC(C)(C)CN[C@H](C)/C(C)=N/O`, for which the Potency result in assay [1], in [2], in [5], in assay [6], in assay [7] and in [9] was “inactive” throughout. Moreover, the Potency result in assay [10], in assay [12], in assay [14], in [15] and in assay [17] was “inactive” throughout. The call in [3], in assay [8] and in [13] was inactive. For the same molecule, the max response in assay [4] is 0.121%.
`ClC(Cl)Cl`: the Potency entry in assay [1], in assay [2], in [18], in assay [5], in assay [7] and in [19] was “inactive” each time. Besides, the Potency result in [9], in assay [10], in assay [11], in assay [12], in [14] and in assay [15] was “inactive” each time. Moreover, the Potency result in assay [20] and in [17] was “inactive” throughout. Moreover, the molecule was classed as inactive in assay [3] and in [13]. Also, in assay [4], the max response is 6.53%.
With `O=c1[nH]cnc2c1ncn2[C@@H]1O[C@H](CO)[C@@H](O)[C@H]1O`, the Potency entry in [1], in assay [2], in [5], in assay [6], in assay [7] and in assay [19] was “inactive” in each case. Moreover, the Potency result in assay [9], in assay [11], in [12], in assay [14], in [15] and in assay [20] was “inactive” throughout. Besides, the Potency result in assay [16] and in assay [17] was “inactive” each time. Also, the result in assay [3], in [8] and in assay [13] was inactive. The max response in [4] was 1.22%.
As to `CCN(O)CC`, the Potency result in [1], in [2], in assay [18], in assay [5], in assay [7] and in [19] was “inactive” throughout. The Potency result in [10], in assay [11], in assay [12], in [14], in [15] and in [20] was “inactive” in each case. Moreover, the Potency result in assay [16] and in assay [17] was “inactive” each time. Besides, the molecule was classed as inactive in assay [3] and in assay [13]. Also, in assay [4], the max response is 12.4%.
In the case of `CCCCCCCCCCCCCCCCOP(=O)([O-])OCC[N+](C)(C)C`, the Potency entry in assay [1], in assay [2], in assay [18], in assay [6], in assay [9] and in [10] was “inactive” throughout. Further, the Potency entry in assay [12], in assay [14], in [15], in assay [20] and in assay [16] was “inactive” in each case. The molecule was called inactive in assay [3], in assay [8] and in assay [13]. Besides, the max response in [4] was -6.12%.
As for `CC1CN(c2ccccc2)NC1=O` (centres undefined), the Potency result in [1], in assay [2], in [5], in assay [6], in [7] and in assay [9] was “inactive” in each case. For the same molecule, the Potency result in assay [10], in assay [11], in [12], in [14], in assay [15] and in assay [20] was “inactive” in each case. For the same molecule, the Potency result in [16] and in assay [17] was “inactive” throughout. The molecule was classed as inactive in assay [3], in assay [8] and in [13]. In addition, in [4], the max response is -13.5%.
